# Measurements reported in PubChem BioAssay (EPA / NIEHS).
# Several values for one entry are separate records, joined by “and”; a condition that tells them apart may be missing. Equal entries are not always repeated. Inconclusive results are not listed. Some structures have more than one record in an assay (separate samples or runs), and their calls can disagree. Activity calls are given as the source filed them. The calls were made as follows: active = hit-call score of the fitted dose curve at least 0.9, where 1 is the maximum; inconclusive = response in the unintended direction; inactive = score below 0.9.
# Legend:
# [1] = target: rat Neurokinin-3 Receptor (NK3), Tacr3 (gene 24808) (UniProt P16177); assay: NVS_GPCR_rNK3: NovaScreen (NVS) G Protein-Coupled Receptor Assay for rat Neurokinin-3 Receptor (NK3) (AID 2283310)
# Sequence of rat Neurokinin-3 Receptor (NK3), Tacr3 (gene 24808) (P16177 whole entry, looked up): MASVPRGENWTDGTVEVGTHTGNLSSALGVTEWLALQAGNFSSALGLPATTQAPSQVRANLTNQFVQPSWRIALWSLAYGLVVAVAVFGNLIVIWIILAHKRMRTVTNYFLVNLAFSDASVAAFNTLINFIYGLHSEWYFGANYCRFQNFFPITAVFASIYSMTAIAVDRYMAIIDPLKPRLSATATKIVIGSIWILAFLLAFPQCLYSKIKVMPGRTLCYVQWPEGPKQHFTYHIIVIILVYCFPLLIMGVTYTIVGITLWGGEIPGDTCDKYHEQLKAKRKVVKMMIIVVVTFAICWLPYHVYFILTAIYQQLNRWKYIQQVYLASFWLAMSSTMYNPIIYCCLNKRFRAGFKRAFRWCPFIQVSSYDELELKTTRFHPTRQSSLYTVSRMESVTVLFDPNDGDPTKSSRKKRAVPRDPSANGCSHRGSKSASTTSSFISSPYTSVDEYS
# Experimental: (§1) NVS_GPCR_rNK3 is a biochemical, single-readout assay that uses extracted gene-proteins from Rat cortical membranes in a tissue-based cell-free assay. Measurements were taken 2 hours after chemical dosing in a 48-well plate.NVS_GPCR_rNK3 is one of one assay component(s) measured or calculated from the NVS_GPCR_rNK3 assay. It is designed to make measurements of radioligand binding, a form of binding reporter, as detected with scintillation counting signals by Filter-based radiodetection technology.Data from the assay component NVS_GPCR_rNK3 was analyzed into 1 assay endpoint. This assay endpoint, NVS_GPCR_rNK3, was analyzed in the positive analysis fitting direction relative to DMSO as the negative control and baseline of activity. […] Furthermore, this assay endpoint can be referred to as a primary readout, because the performed assay has only produced 1 assay endpoint. […]
# (§2) Binding assays used specific radioligands (tritiated, iodinated) with non-radioactive competitive displacement ligands in agonist or antagonist protocols (as indicated) and various reference compounds and inhibitors to titrate specific binding to receptors and transporters. Most enzyme assays (CYPs, kinases, phosphatases, proteases, HDACs) used recombinant protein and specific substrates (fluorescence mostly, some colorimetric and radioactive) and inhibitors, followed by a biochemical separation of substrate and product. […]
# [2] = target: rat Opioid Receptor, Non-selective Sodium (Na+) Binding, Oprm1 (gene 25601) (UniProt P33535); assay: NVS_GPCR_rOpiate_NonSelectiveNa: NovaScreen (NVS) G Protein-Coupled Receptor Assay for rat Opioid Receptor, Non-selective Sodium (Na+) Binding (AID 2283311)
# Sequence of rat Opioid Receptor, Non-selective Sodium (Na+) Binding, Oprm1 (gene 25601) (P33535 whole entry, looked up): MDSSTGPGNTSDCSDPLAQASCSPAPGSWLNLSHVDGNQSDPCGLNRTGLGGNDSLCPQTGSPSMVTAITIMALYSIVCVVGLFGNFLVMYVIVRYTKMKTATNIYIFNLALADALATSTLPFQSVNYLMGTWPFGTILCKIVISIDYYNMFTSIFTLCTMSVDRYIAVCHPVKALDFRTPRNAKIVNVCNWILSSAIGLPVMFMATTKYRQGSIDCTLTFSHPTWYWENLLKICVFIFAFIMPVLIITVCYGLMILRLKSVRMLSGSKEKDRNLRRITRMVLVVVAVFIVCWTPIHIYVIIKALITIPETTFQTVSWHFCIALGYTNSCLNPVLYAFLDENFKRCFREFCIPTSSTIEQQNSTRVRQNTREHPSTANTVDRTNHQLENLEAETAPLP
# How it was run: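 Rat forebrain membranes, radioligand displacement with filter scintillation counting, 1.5 h incubation. Screened in duplicate at 25 µM; hits then run in concentration-response up to 50 µM; loss of binding fitted versus DMSO.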
# [3] = target: rat Somatostatin Receptor (SST), Sstr1 (gene 25033) (UniProt P28646); assay: NVS_GPCR_rSST: NovaScreen (NVS) G Protein-Coupled Receptor Assay for rat Somatostatin Receptor (SST) (AID 2283314)
# Sequence of rat Somatostatin Receptor (SST), Sstr1 (gene 25033) (P28646 whole entry, looked up): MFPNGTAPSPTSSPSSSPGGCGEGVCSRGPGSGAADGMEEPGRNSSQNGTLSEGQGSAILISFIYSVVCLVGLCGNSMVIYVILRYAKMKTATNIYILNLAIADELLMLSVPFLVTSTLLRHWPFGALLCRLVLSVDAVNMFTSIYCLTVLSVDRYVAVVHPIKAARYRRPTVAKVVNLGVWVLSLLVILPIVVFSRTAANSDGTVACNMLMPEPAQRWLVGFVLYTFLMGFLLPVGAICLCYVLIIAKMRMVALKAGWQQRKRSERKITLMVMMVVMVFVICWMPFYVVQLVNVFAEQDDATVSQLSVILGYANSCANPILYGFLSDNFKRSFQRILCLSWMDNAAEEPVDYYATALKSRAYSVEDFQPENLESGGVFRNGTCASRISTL
# How it was run: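 Rat forebrain membranes; radioligand displacement read by filter-based scintillation counting 1 h after dosing. Primary screen in duplicate at 25 uM. Actives (e.g., 30% inhibition) were rerun as concentration-response to 50 uM max and fitted against DMSO.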
# [4] = target: rat Vasopressin 1 Receptor (V1), Avpr1a (gene 25107) (UniProt P30560); assay: NVS_GPCR_rV1: NovaScreen (NVS) G Protein-Coupled Receptor Assay for rat Vasopressin 1 Receptor (V1) (AID 2283316)
# Sequence of rat Vasopressin 1 Receptor (V1), Avpr1a (gene 25107) (P30560 whole entry, looked up): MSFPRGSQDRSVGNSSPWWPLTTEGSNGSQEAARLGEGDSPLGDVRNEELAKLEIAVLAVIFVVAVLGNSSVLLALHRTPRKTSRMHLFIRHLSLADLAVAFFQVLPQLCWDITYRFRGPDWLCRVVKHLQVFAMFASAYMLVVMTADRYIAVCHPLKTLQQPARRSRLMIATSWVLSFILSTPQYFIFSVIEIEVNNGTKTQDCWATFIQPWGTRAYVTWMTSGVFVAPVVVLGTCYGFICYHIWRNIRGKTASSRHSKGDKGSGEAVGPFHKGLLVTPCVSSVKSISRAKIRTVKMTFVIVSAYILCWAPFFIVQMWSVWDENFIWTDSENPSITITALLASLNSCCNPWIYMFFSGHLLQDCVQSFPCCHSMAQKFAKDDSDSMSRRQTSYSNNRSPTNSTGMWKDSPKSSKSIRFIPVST
# Experimental: as §1, with “NVS_GPCR_rV1” for “NVS_GPCR_rNK3”, “liver” for “cortical”, “1.5” for “2”, “plate.NVS_GPCR_rV1” for “plate.NVS_GPCR_rNK3”, “NVS_GPCR_rV1,” for “NVS_GPCR_rNK3,”
# as §2
# Adra2b (gene 24174) = Adra2b (gene 24174) (UniProt P19328); assay: NVS_GPCR_rmAdra2B: NovaScreen (NVS) G Protein-Coupled Receptor Assay for hybird cells Adrenergic, Alpha 2B Receptor (Adra2B) (AID 2283306)
# Sequence of Adra2b (gene 24174) (P19328 whole entry, looked up): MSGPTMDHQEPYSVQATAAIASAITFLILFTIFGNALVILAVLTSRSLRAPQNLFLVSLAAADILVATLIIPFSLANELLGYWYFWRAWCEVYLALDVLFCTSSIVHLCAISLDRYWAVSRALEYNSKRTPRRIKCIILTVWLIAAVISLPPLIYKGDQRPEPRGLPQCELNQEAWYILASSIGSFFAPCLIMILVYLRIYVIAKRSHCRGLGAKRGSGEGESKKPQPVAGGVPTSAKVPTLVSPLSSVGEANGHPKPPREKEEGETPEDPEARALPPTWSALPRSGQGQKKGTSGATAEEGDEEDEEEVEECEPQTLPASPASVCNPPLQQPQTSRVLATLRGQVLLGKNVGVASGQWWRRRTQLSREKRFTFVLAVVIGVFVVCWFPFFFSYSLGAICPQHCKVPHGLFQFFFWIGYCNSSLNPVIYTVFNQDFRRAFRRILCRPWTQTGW
# How it was run: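 Radioligand filter-binding assay on membrane proteins from neuroglioma/blastoma hybrid cells (rodent), 1 h after dosing; scintillation counting, loss of signal vs DMSO. Primary screen in duplicate at 25 uM, actives then run in concentration series.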
# [5] = target: rat Neurokinin-1 Receptor (NK1), Tacr1 (gene 24807) (UniProt P14600); assay: NVS_GPCR_rNK1: NovaScreen (NVS) G Protein-Coupled Receptor Assay for rat Neurokinin-1 Receptor (NK1) (AID 2283309)
# Sequence of rat Neurokinin-1 Receptor (NK1), Tacr1 (gene 24807) (P14600 whole entry, looked up): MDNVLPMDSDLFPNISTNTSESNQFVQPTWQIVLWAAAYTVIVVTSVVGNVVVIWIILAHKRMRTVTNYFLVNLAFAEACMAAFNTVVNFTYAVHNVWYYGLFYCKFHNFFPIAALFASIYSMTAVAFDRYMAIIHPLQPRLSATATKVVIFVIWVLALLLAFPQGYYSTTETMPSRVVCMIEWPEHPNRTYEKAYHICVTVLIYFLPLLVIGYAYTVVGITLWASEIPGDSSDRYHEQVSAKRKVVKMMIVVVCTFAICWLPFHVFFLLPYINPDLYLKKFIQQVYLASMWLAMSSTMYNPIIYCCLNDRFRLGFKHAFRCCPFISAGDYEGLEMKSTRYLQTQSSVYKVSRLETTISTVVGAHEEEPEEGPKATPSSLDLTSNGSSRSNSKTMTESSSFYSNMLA
# How it was run: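 Rat submaxillary gland membranes; radioligand displacement read by filter-based scintillation counting after 1 h. Primary screen in duplicate at 25 uM; actives retested in concentration series; loss of binding fitted versus DMSO.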
# [6] = target: rat Opioid Receptor, Non-selective Binding, Oprm1 (gene 25601) (UniProt P33535); assay: NVS_GPCR_rOpiate_NonSelective: NovaScreen (NVS) G Protein-Coupled Receptor Assay for rat Opioid Receptor, Non-selective Binding (AID 2283318)
# Sequence of rat Opioid Receptor, Non-selective Binding, Oprm1 (gene 25601) (P33535 whole entry, looked up): as the sequence (P33535 whole entry, looked up) above
# How it was run: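 Rat forebrain membranes, cell-free radioligand binding with filter-based scintillation counting, read 1.5 h after dosing. Primary screen in duplicate at 25 uM; actives retested in concentration series. Loss of signal versus DMSO baseline scored.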
# [7] = NVS_IC_rCaDHPRCh_L: NovaScreen (NVS) Ion Channel Assay for rat Calcium Channel, Type L, Dihydropyridine Site (CaDHPRCh_L) (AID 2283320)
# How it was run: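 Radioligand binding to dihydropyridine site on rat cortical membranes, filter-based scintillation counting, 1 h after dosing. Screened in duplicate at 25 uM; actives rerun in concentration-response up to 50 uM. Loss of signal versus DMSO baseline.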
# NCBI gene 24521 = assay: NVS_IC_rKATPCh: NovaScreen (NVS) Ion Channel Assay for rat Potassium Channel, ATP-Sensitive (KATPCh) (AID 2283319)
# How it was run: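 Rat cortical membranes; radioligand binding at ATP-sensitive K channel site, filter-based scintillation counting 2 h after dosing. Single-point duplicate screen at 25 uM, hits rerun in concentration-response up to 50 uM; loss of signal versus DMSO.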
# [8] = target: rat Neonicotinoid receptor (NNR), Chrna7 (gene 25302) (UniProt Q05941); assay: NVS_LGIC_rNNR_BungSens: NovaScreen (NVS) Ligand-Gated Ion Channel Assay for rat Neonicotinoid receptor (NNR) (AID 2283315)
# Sequence of rat Neonicotinoid receptor (NNR), Chrna7 (gene 25302) (Q05941 whole entry, looked up): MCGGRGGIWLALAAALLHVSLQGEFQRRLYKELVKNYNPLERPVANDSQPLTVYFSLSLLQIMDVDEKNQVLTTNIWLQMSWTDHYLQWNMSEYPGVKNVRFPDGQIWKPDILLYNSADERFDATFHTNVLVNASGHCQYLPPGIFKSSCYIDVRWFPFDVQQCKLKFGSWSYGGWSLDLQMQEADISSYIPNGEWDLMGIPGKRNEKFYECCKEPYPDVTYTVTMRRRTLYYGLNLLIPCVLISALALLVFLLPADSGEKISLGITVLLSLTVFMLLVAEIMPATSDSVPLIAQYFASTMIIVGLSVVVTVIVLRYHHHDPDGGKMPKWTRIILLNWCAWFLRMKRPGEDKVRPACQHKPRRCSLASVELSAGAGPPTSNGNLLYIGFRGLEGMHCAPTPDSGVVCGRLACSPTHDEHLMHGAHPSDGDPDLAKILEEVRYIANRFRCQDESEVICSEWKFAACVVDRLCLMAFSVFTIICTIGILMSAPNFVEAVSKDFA
# How it was run: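 Radioligand displacement binding on rat cortical membranes, 2.5 h incubation, filtration and scintillation counting. Loss of specific binding fitted relative to DMSO.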
smiles,measurement,setting,value
S=C(S)NCCNC(=S)S.[Mn+2].[S-]C([S-])=NCCN=C([S-])[S-].[Zn+2],outcome,[1],inactive
same,outcome,[2],inactive
same,AC50,[3],1.49 µM (active)
same,outcome,[3],inactive
same,outcome,[4],inactive
C=CCOC(Cn1ccnc1)c1ccc(Cl)cc1Cl (stereo not given),AC50,Adra2b (gene 24174),6.96 µM (active)
same,AC50,[5],37.8 µM (active)
same,outcome,[2],inactive
same,AC50,[6],9.36 µM (active)
Oc1ccc(C(c2ccc(O)cc2)C(Cl)(Cl)Cl)cc1,AC50,[5],39.4 µM (active)
same,AC50,[7],6.47 µM (active)
CN(C)C(=O)Nc1ccc(Cl)c(Cl)c1,outcome,NCBI gene 24521,inactive
N#CSCSc1nc2ccccc2s1,AC50,[4],2.34 µM (active)
O=C(c1ccc(O)cc1O)c1ccc(O)cc1O,outcome,[8],inactive
same,outcome,[7],inactive
C[C@]12C[C@H](O)[C@H]3[C@@H](CCC4=CC(=O)CC[C@@]43C)[C@@H]1CC[C@@H]2C(=O)CO,outcome,Adra2b (gene 24174),inactive
same,outcome,[8],inactive
N[C@@H](Cc1cc(I)c(Oc2ccc(O)c(I)c2)c(I)c1)C(=O)O,outcome,[8],inactive
COC(=O)c1ccccc1S(=O)(=O)NC(=O)Nc1nc(OC(F)F)cc(OC(F)F)n1,AC50,[3],36.3 µM (active)
CCOC(=O)c1ccc(O)cc1,outcome,[2],inactive
C[C@]12CC[C@@H]3c4ccc(O)cc4C[C@@H](CCCCCCCCCS(=O)CCCC(F)(F)C(F)(F)F)[C@H]3[C@@H]1CC[C@@H]2O (stereo not given in full),outcome,[5],inactive
c1ccc(Nc2ccccc2)cc1,outcome,NCBI gene 24521,inactive
CCOC(=O)C(C)Oc1ccc(Oc2nc3ccc(Cl)cc3o2)cc1 (stereo not given),outcome,[7],inactive
CC(=O)S[C@@H]1CC2=CC(=O)CC[C@]2(C)[C@H]2CC[C@@]3(C)[C@@H](CC[C@@]34CCC(=O)O4)[C@H]12,AC50,[2],17.8 µM (active)
same,AC50,[8],17.1 µM (active)
S=C([S-])NCCNC(=S)[S-].[Mn+2],outcome,[1],inactive
CC(C)(c1ccc(O)cc1)c1ccc(O)cc1,outcome,Adra2b (gene 24174),inactive
same,AC50,[2],25.4 µM (active) and 17 µM (active) and 20.5 µM (active)
same,outcome,[8],inactive
same,AC50,[6],25.4 µM (active) and 17.6 µM (active)
same,outcome,[7],inactive
C#C[C@]1(O)CC[C@H]2[C@@H]3CCC4=CC(=O)CC[C@@H]4[C@H]3CC[C@@]21CC,outcome,[5],inactive
CC(C)(C)[C@@H](O)[C@@H](Cc1ccc(Cl)cc1)n1cncn1,outcome,[3],inactive
COC(=O)c1ccccc1C(=O)O,AC50,NCBI gene 24521,25 µM (active)
CSC(=O)c1cccc2nnsc12,outcome,[2],inactive
